# Laboratory results published in PubChem BioAssay (NCATS).
# Results filed as inconclusive are left out. Active and inactive are the calls of the source. Calls come from the whole dose curve; as a rule, active = well fitted inhibition curve with a large enough effect; inconclusive = small, poorly fitted or top-dose-only effect; inactive = no such curve, though single readings can be large or run the other way.
# System: Zika virus NS2B-NS3 protease (unlinked complex)
# Assay: Primary screen GU Rhodamine qHTS for Zika virus inhibitors: Unlinked NS2B-NS3 protease assay (AID 1347159); note: nearly all actives have a fitted effect of over 60% in size
# Conditions: Recombinant ZIKV NS2B-NS3 protease, Rhodamine110 substrate fluorescence; series mostly up to 107 µM; activity change, negative = inhibition: at the top concentration
# Method in brief: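 Percent inhibition came from the 15-min rise in Rhodamine110 fluorescence (1.5 microM substrate, ~15% conversion), normalized to no-inhibitor and no-enzyme wells and Hill-fitted. Unlinked protease, 25 nM, pH 8.0 Tris buffer; compounds up to 114 microM, 15-min preincubation.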
# % is set by controls: 0 for no effect and ±100 for the full control effect; potency is the fitted concentration of half-maximal effect.
Compound,"activity change, negative = inhibition",Potency
C[C@@H]1O[C@@H](OC[C@H]2O[C@@H](OCC3CCC4CC3C4(C)C)[C@H](O)[C@@H](O)[C@@H]2O)[C@H](O)[C@H](O)[C@H]1O (some centres not stated),-24.3% [at 57.1 µM] (inactive),
CCOc1ccc(C(Nc2ccccn2)c2ccc3ccc(C)nc3c2O)cc1C (configuration not stated),-16.7% (inactive),
O=C(/C=C/c1ccc(O)cc1)OCC1=CC2OC(=O)C3=CO[C@@H](O[C@@H]4O[C@H](CO)[C@@H](O)[C@H](O)[C@H]4O)[C@H]1[C@@H]32 (some centres not stated),-15% [at 57.1 µM] (inactive),
CC(=O)NC(C(=O)OC1CCC(C)(C)C2CC=C3C(=O)OCC3(O)C12C)C(C)C (configuration not stated),-6.8% [at 57.1 µM] (inactive),
O=C1CC(c2ccc([N+](=O)[O-])cc2)=NN1c1ccccc1,,39.8 µM (active)
CCC(=O)NS(=O)(=O)c1ccc(-c2c(-c3ccccc3)noc2C)cc1,-18.2% (inactive),
O=C(O[C@@H]1O[C@H](CO)[C@@H](O)[C@H](O)[C@H]1O)c1c(O)cc(O)cc1/C=C/c1ccccc1,3.68% [at 57.1 µM] (inactive),
CCC(C)C(=O)O[C@@H]1[C@@H](O)[C@@H](O[C@H]2O[C@H](CO)[C@@H](O)[C@H](O)[C@H]2O)O[C@H](CO)[C@H]1O (some centres not stated),17.6% [at 57.1 µM] (inactive),
CC(O)(CC(=O)O)CC(=O)O[C@@H]1[C@@H](O)[C@H](OCCc2ccccc2)O[C@H](CO)[C@H]1O (some centres not stated),5.64% [at 57.1 µM] (inactive),
CC(=O)NC(CCC(=O)O)C(=O)NCCc1ccc(O)cc1 (configuration not stated),5.07% (inactive),
C=C1CC2(C(=O)O)CC1CCC2C1(C)CCCC2(C)C(=O)OC(O)C21 (configuration not stated),-4.22% (inactive),
Cc1ccc2c(c1)C=Cc1cc(C)ccc1C2c1cn(Cc2ccc(C(=O)Nc3nn[nH]n3)o2)c(=O)[nH]c1=S,,3.16 µM (active)
